Measured values reported in PubChem BioAssay (NCATS).
Results filed as inconclusive are left out. Where a call stands in place of a potency, no number is given. Unmarked numbers belong to inactive results. Calls of active or inactive are those of the source. Calls follow the shape of the full dose curve.

Experiment: Primary qHTS for Huh7 cytotoxicity: counterscreen for inhibitors of MERS-S pseudotyped particle cell entry (AID 1479147)
Conditions: cell viability read-out; series mostly up to 57.1 µM
Potency is read from the fitted curve at half-maximal effect.

Row | Compound | Potency | activity change, negative = cytotoxicity | outcome
1 | CC1CCCC(C)N1C(=S)Nc1cccc(C(F)(F)F)c1 (stereo not drawn) | inactive |  | 
2 | CN1N=C2CCN(C(=O)[C@H](COCc3ccccc3)NC(=O)C(C)(C)N)C[C@]2(Cc2ccccc2)C1=O | inactive |  | 
3 | OC(c1ccccc1)(c1ccccc1)C12CC[N+](CCOCc3ccccc3)(CC1)CC2 | inactive |  | 
4 | C=CC1(C)CC(=O)C2(O)C(C)(O1)C(OC(C)=O)C(OC(=O)CCN(C)C)C1C(C)(C)CCC(O)C12C (stereo not drawn) | inactive |  | 
5 | CN[C@@H]1[C@@H](O)[C@@H](O[C@@H]2[C@@H](O)[C@H](OC3O[C@H](CN)[C@@H](O)[C@H](O)[C@H]3O)[C@@H](N)C[C@H]2NC(=O)[C@@H](O)CN)OC[C@]1(C)O (stereo partly drawn) | inactive |  | 
6 | COc1ccc(CNCC(O)COc2ccc3[nH]c(=O)ccc3c2)cc1OC (stereo not drawn) | inactive |  | 
7 | C[N+]1(C)CCN(CC(O)(c2ccccc2)C2CCCCC2)CC1 (stereo not drawn) | inactive |  | 
8 | O=P(O)(O)OC1C(OP(=O)(O)O)C(OP(=O)(O)O)C(OP(=O)(O)O)C(OP(=O)(O)O)C1OP(=O)(O)O (stereo not drawn) | inactive |  | 
9 | CNCc1cc(-c2ccccc2F)n(S(=O)(=O)c2cccnc2)c1 | inactive |  | 
10 | [Mn].[O]=[Mn][OH].[O]=[Mn][OH] | inactive |  | 
11 | C[C@]12C=CC(=O)C=C1CC[C@@H]1[C@@H]2[C@@H](O)C[C@@]2(C)[C@H]1CC[C@]2(O)C(=O)COP(=O)(O)O |  | -13.3% [at 11.4 µM] | 
12 | COc1cc(N)cn[n+]1-c1ccccc1 | inactive |  | 
13 | CC1CCCCN1CCCOC(=O)c1ccccc1 (stereo not drawn) | inactive |  | 
14 | CCCCCCCCCCCCOC(=O)CS(=O)(=O)O | inactive |  | 
15 | CCCCN(CCCC)C(=S)[S-].CCCCN(CCCC)C(=S)[S-].[Zn+2] | inactive |  | 
16 | CCC(=O)O[C@@H](OP(=O)(CCCCc1ccccc1)CC(=O)N1C[C@H](C2CCCCC2)C[C@H]1C(=O)O)C(C)C (stereo partly drawn) |  |  | inactive [at 11.4 µM]
17 | O=C(Nc1ccc(O)cc1)c1ccccc1O | inactive |  | 
18 | C=C1c2c(Cl)ccc(O)c2C(O)=C2C(=O)[C@@]3(O)C(O)=C(C(N)=O)C(=O)[C@@H](N(C)C)[C@@H]3[C@@H](O)[C@H]12 | inactive |  | 
19 | Oc1cc(O)cc(O)c1 | inactive |  | 
20 | CC(OC(=O)NCC1(CC(=O)O)CCCCC1)OC(=O)C(C)C (stereo not drawn) | inactive |  | 

Row | Compound | Potency | activity change, negative = cytotoxicity | outcome
21 | O=C(O)C(O)C(O)C(=O)O (stereo not drawn) | inactive |  | 
22 | NC(N)=NCC1COC2(CCCCC2)O1 (stereo not drawn) | inactive |  | 
23 | COC(=O)[C@@H](N)CS | inactive |  | 
24 | CC1(C)C[C@H]1C(=O)N/C(=C\CCCCSC[C@@H](N)C(=O)O)C(=O)O | inactive |  | 
25 | CCCCCCCCCCCCCCCC(=O)OCC(O)C1OC(=O)C(O)=C1O (stereo not drawn) | inactive |  | 
26 | Cc1c(C)c2c(c(C)c1OC(=O)CCC(=O)O)CC[C@@](C)(CCC[C@H](C)CCC[C@H](C)CCCC(C)C)O2 | inactive |  | 
27 | COc1nc2ccc(Br)cc2cc1[C@@H](c1ccccc1)[C@@](O)(CCN(C)C)c1cccc2ccccc12 | inactive |  | 
28 | CCOc1nc2cccc(C(=O)O)c2n1Cc1ccc(-c2ccccc2-c2noc(=O)[nH]2)cc1 | inactive |  | 
29 | CC[C@H]1OC(=O)C[C@@H](O)[C@H](C)[C@@H](O[C@@H]2O[C@H](C)[C@@H](O)[C@H](N(C)C)[C@H]2O)[C@@H](CCN2C[C@H](C)C[C@H](C)C2)C[C@@H](C)C(=O)/C=C/C(C)=C/[C@@H]1CO[C@@H]1O[C@H](C)[C@@H](O)[C@@H](OC)[C@H]1OC | inactive |  | 
30 | O=C(O)[C@H]1OC(O)[C@H](O)[C@@H](O)[C@@H]1O (stereo partly drawn) | inactive |  | 
31 | CCCCC(O)c1ccccc1 (stereo not drawn) | inactive |  | 
32 | CC(C)(C)C(=O)OCOC(=O)[C@@H]1N2C(=O)[C@@H](N=CN3CCCCCC3)[C@H]2SC1(C)C | inactive |  | 
33 | NC(=O)C1(N2CCCCC2)CCN(CCCN2c3ccccc3CCc3ccccc32)CC1 | 28.2 µM (active) |  | 
34 | C[N+](C)(C)CC(O)CC(=O)O (stereo not drawn) | inactive |  | 
35 | N[C@H](Cc1cnc[nH]1)C(=O)O | inactive |  | 
36 | CC(C)(C)NC(=O)N[C@H](C(=O)N1C[C@H]2[C@@H]([C@H]1C(=O)NC(CC1CCC1)C(=O)C(N)=O)C2(C)C)C(C)(C)C (stereo partly drawn) | inactive |  | 
37 | CN1c2c(nc(N)[nH]c2=O)NC[C@@H]1CNc1ccc(C(=O)N[C@@H](CCC(=O)O)C(=O)O)cc1 |  |  | inactive [at 5.34 µM]
38 | Cc1cccc(C)c1N(CCCc1cccnc1)C(=O)C(C)N (stereo not drawn) | inactive |  | 
39 | O=P(O)(O)OC(CO)CO | inactive |  | 

Experiment: Primary qHTS for inhibitors of MERS-S pseudo-typed particle cell entry (AID 1479149); also: nearly all actives have a fitted effect of over 60% in size
Conditions: MERS-S pseudotyped particle entry, luciferase; series mostly up to 57.1 µM

Row | Compound | Potency | activity change, negative = inhibition | outcome
40 | CC1CCCC(C)N1C(=S)Nc1cccc(C(F)(F)F)c1 (stereo not drawn) | inactive |  | 
41 | CN1N=C2CCN(C(=O)[C@H](COCc3ccccc3)NC(=O)C(C)(C)N)C[C@]2(Cc2ccccc2)C1=O | inactive |  | 
42 | OC(c1ccccc1)(c1ccccc1)C12CC[N+](CCOCc3ccccc3)(CC1)CC2 | inactive |  | 
43 | C=CC1(C)CC(=O)C2(O)C(C)(O1)C(OC(C)=O)C(OC(=O)CCN(C)C)C1C(C)(C)CCC(O)C12C (stereo not drawn) | inactive |  | 
44 | CN[C@@H]1[C@@H](O)[C@@H](O[C@@H]2[C@@H](O)[C@H](OC3O[C@H](CN)[C@@H](O)[C@H](O)[C@H]3O)[C@@H](N)C[C@H]2NC(=O)[C@@H](O)CN)OC[C@]1(C)O (stereo partly drawn) | inactive |  | 
45 | COc1ccc(CNCC(O)COc2ccc3[nH]c(=O)ccc3c2)cc1OC (stereo not drawn) | inactive |  | 
46 | C[N+]1(C)CCN(CC(O)(c2ccccc2)C2CCCCC2)CC1 (stereo not drawn) | inactive |  | 
47 | O=P(O)(O)OC1C(OP(=O)(O)O)C(OP(=O)(O)O)C(OP(=O)(O)O)C(OP(=O)(O)O)C1OP(=O)(O)O (stereo not drawn) | inactive |  | 
48 | CNCc1cc(-c2ccccc2F)n(S(=O)(=O)c2cccnc2)c1 | inactive |  | 
49 | [Mn].[O]=[Mn][OH].[O]=[Mn][OH] | inactive |  | 
50 | C[C@]12C=CC(=O)C=C1CC[C@@H]1[C@@H]2[C@@H](O)C[C@@]2(C)[C@H]1CC[C@]2(O)C(=O)COP(=O)(O)O |  | -22% [at 11.4 µM] | 
51 | COc1cc(N)cn[n+]1-c1ccccc1 | inactive |  | 
52 | CC1CCCCN1CCCOC(=O)c1ccccc1 (stereo not drawn) | inactive |  | 
53 | CCCCCCCCCCCCOC(=O)CS(=O)(=O)O | inactive |  | 
54 | CCCCN(CCCC)C(=S)[S-].CCCCN(CCCC)C(=S)[S-].[Zn+2] | inactive |  | 
55 | CCC(=O)O[C@@H](OP(=O)(CCCCc1ccccc1)CC(=O)N1C[C@H](C2CCCCC2)C[C@H]1C(=O)O)C(C)C (stereo partly drawn) |  |  | inactive [at 11.4 µM]
56 | O=C(Nc1ccc(O)cc1)c1ccccc1O | inactive |  | 
57 | C=C1c2c(Cl)ccc(O)c2C(O)=C2C(=O)[C@@]3(O)C(O)=C(C(N)=O)C(=O)[C@@H](N(C)C)[C@@H]3[C@@H](O)[C@H]12 | 20 µM (active) |  | 
58 | Oc1cc(O)cc(O)c1 | inactive |  | 
59 | CC(OC(=O)NCC1(CC(=O)O)CCCCC1)OC(=O)C(C)C (stereo not drawn) | inactive |  | 

Row | Compound | Potency | activity change, negative = inhibition | outcome
60 | O=C(O)C(O)C(O)C(=O)O (stereo not drawn) | inactive |  | 
61 | NC(N)=NCC1COC2(CCCCC2)O1 (stereo not drawn) | inactive |  | 
62 | COC(=O)[C@@H](N)CS | inactive |  | 
63 | CC1(C)C[C@H]1C(=O)N/C(=C\CCCCSC[C@@H](N)C(=O)O)C(=O)O | inactive |  | 
64 | CCCCCCCCCCCCCCCC(=O)OCC(O)C1OC(=O)C(O)=C1O (stereo not drawn) | inactive |  | 
65 | Cc1c(C)c2c(c(C)c1OC(=O)CCC(=O)O)CC[C@@](C)(CCC[C@H](C)CCC[C@H](C)CCCC(C)C)O2 | inactive |  | 
66 | COc1nc2ccc(Br)cc2cc1[C@@H](c1ccccc1)[C@@](O)(CCN(C)C)c1cccc2ccccc12 | inactive |  | 
67 | CCOc1nc2cccc(C(=O)O)c2n1Cc1ccc(-c2ccccc2-c2noc(=O)[nH]2)cc1 | inactive |  | 
68 | CC[C@H]1OC(=O)C[C@@H](O)[C@H](C)[C@@H](O[C@@H]2O[C@H](C)[C@@H](O)[C@H](N(C)C)[C@H]2O)[C@@H](CCN2C[C@H](C)C[C@H](C)C2)C[C@@H](C)C(=O)/C=C/C(C)=C/[C@@H]1CO[C@@H]1O[C@H](C)[C@@H](O)[C@@H](OC)[C@H]1OC | inactive |  | 
69 | O=C(O)[C@H]1OC(O)[C@H](O)[C@@H](O)[C@@H]1O (stereo partly drawn) | inactive |  | 
70 | CCCCC(O)c1ccccc1 (stereo not drawn) | inactive |  | 
71 | CC(C)(C)C(=O)OCOC(=O)[C@@H]1N2C(=O)[C@@H](N=CN3CCCCCC3)[C@H]2SC1(C)C | inactive |  | 
72 | NC(=O)C1(N2CCCCC2)CCN(CCCN2c3ccccc3CCc3ccccc32)CC1 | 8.91 µM (active) |  | 
73 | C[N+](C)(C)CC(O)CC(=O)O (stereo not drawn) | inactive |  | 
74 | N[C@H](Cc1cnc[nH]1)C(=O)O | inactive |  | 
75 | CC(C)(C)NC(=O)N[C@H](C(=O)N1C[C@H]2[C@@H]([C@H]1C(=O)NC(CC1CCC1)C(=O)C(N)=O)C2(C)C)C(C)(C)C (stereo partly drawn) | inactive |  | 
76 | CN1c2c(nc(N)[nH]c2=O)NC[C@@H]1CNc1ccc(C(=O)N[C@@H](CCC(=O)O)C(=O)O)cc1 |  |  | inactive [at 5.34 µM]
77 | Cc1cccc(C)c1N(CCCc1cccnc1)C(=O)C(C)N (stereo not drawn) | inactive |  | 
78 | O=P(O)(O)OC(CO)CO | inactive |  | 
